Compound activity (PubChem BioAssay)
HPGD block = inhibitors of human 15-hydroxyprostaglandin dehydrogenase (HPGD); 150,000 tested, 4.3% active; Potency, µM, for inactives: at the highest dose activity change, negative = inhibition, actives largely listed as inhibitors; purified HPGD, NADH fluorescence kinetic, PGE2 substrate; P15428; further: potency means the concentration at half of the fitted maximal effect
Target sequence (P15428 whole entry, looked up): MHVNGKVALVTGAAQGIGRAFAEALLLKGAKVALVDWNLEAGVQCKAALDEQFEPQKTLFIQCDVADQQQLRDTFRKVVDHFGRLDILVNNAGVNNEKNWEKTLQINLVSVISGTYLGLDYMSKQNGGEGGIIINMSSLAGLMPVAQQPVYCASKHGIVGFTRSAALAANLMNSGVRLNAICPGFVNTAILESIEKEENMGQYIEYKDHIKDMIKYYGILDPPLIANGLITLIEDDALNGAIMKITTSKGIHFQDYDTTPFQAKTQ
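NADH formation kinetics: reaction with 30 uM PGE2 and 1 mM NAD+ (final), 20 nM enzyme, Tris-HCl pH 8 with Tween 20, after 15 min compound preincubation at room temperature. Fluorescence change, last versus first of five reads.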
ALOX12 inhib = blocks human 12-lipoxygenase activity. P18054. purified 12-hLO, xylenol orange hydroperoxide absorbance. Potency, µM (series often up to 57.1 µM), inactives show top-dose activity change, negative = inhibition, actives largely listed as inhibitors. 150,000 tested, 0.12% active; active means well fitted inhibition curve with a large enough effect; inconclusive means small, poorly fitted or top-dose-only effect; further: potency means the concentration at half of the fitted maximal effect; nearly all actives have a fitted effect of over 55% in size
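Xylenol orange chromogenic assay: hydroperoxide from 12hLO oxidises Fe(II), giving red-shifted Fe(III)-XO absorbance. Conditions: 150 nM enzyme, 40 uM arachidonic acid, 25 mM Hepes pH 7.0, 0.01% Triton X-100, 30 min, room temperature.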
PNC assembly inh = inhibitors of perinucleolar compartment assembly; 140,000 tested, 3.1% active; activity change (PNC), negative = inhibition, % at 10 µM; AID 2417; PC3M PTB-GFP, PNC prevalence imaging, 16 h; hits give low values;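 active means readout at or below -70, meaning at least 70% loss of cells showing the perinucleolar compartment, a nuclear body marking cancer cells; inconclusive means readout between -30 and a set limit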;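 further: plate controls were DMSO wells for no effect and camptothecin positive control wells for full effect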
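PC3M cells stably expressing PTB-GFP, 750–1000 cells/well, treated 16 h at 37 °C with compound (23 nl of library stock), in duplicate. After paraformaldehyde fixation and Hoechst stain, imaged at 20x; PNC prevalence scored by image analysis.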
Lamin A splicing = modulators of lamin A splicing. AID 1487. HeLa LMNA splicing GFP/RFP minigene ratio, 48 h. Potency, µM (top dose mostly 46.1 µM), inactives show at the highest dose ratio change, negative = inhibition, hits mostly inhibitors. 200,000 tested, 0.01% active; active means well fitted inhibition curve with a large enough effect in the signal ratio, with a control signal flat, not every such curve was filed as active; inconclusive means small, poorly fitted or top-dose-only effect, or effect the other way, or a change in a side signal; the % refers to the signal ratio; further: potency means the concentration at half of the fitted maximal effect
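S3 HeLa cells stably expressing lamin A-EGFP splicing minigene plus DsRed2, 600 cells/well, 48 h compound exposure at 37C. Laser-scanning cytometry; analysed as GFP (500-530 nm)/RFP (575-640 nm) total intensity ratio; 0.5% DMSO vehicle.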
ALDH1A1 block = ALDH1A1 (human) enzyme inhibition | Potency, µM (series often up to 75.3 µM), for inactives: at the highest dose activity, negative = inhibition, usual class: inhibitors | P00352 | AID 1030 | 220,000 tested, 7.3% active | Purified ALDH1A1, NADH fluorescence, propionaldehyde substrate;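 further: potency means the concentration at half of the fitted maximal effect; plate controls were no enzyme wells and a reference inhibitor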
Target sequence (P00352 whole entry, looked up): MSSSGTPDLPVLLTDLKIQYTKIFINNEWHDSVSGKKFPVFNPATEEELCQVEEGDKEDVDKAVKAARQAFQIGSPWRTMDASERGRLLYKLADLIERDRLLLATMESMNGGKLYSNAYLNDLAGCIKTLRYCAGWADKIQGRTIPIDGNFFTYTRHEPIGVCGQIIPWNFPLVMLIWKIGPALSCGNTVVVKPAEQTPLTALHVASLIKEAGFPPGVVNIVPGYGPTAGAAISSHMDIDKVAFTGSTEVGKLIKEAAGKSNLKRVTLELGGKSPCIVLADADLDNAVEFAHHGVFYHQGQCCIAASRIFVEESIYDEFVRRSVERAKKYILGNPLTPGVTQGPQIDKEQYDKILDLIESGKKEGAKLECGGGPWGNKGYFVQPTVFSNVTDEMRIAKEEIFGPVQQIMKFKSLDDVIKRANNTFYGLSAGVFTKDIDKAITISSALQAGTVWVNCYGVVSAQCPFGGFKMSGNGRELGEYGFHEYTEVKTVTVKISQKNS
Numbers without * were called inactive; ? = inconclusive; . = no result given; [ ] = another dose, or the depositor's remark. In the library only some 10% were active in any assay of this set; here they are far more common. Unless noted, the call rests on the fitted dose curve; in most records, active means well fitted inhibition curve with a large enough effect (not every such curve was filed as active); inconclusive means small, poorly fitted or top-dose-only effect, or another doubt; inactive means no such curve, though single readings can be large or run the other way. Unless noted, on the % scale 0 is the no-effect control and ±100 the full control effect.

SMILES	HPGD block	ALOX12 inhib	PNC assembly inh	Lamin A splicing	ALDH1A1 block
O=C(c1cccc(F)c1)N1CCC2(CCCN(C(c3ccccc3)c3ccccc3)C2)CC1	-7.3%	-0.9%	.	.	?
CCCOC(=O)c1ccc(NC(=O)CSC2=Nc3ccccc3C3CC=NN23)cc1 (stereo unspecified)	?	-3.6%	0.9	7.8%	31.6µM*
Cc1ccc(/C=C2/NC(=O)N(Cc3ccccc3F)C2=O)o1	-17.1%	-11.3%	20.1	-7.1%	15.8µM*
COc1ccc(S(=O)(=O)N/N=C(/C)c2ccc(Cl)cc2)cc1	0.5%	-5.8%	65.9	-1.7%	?
Cc1nc(N2CCCC2)ncc1C(=O)N1CCN(c2ccccc2F)CC1	.	.	.	15.1%[46 µM]	.
COCC(=O)N1CCC2(CCCN(C(=O)Nc3cccc(F)c3)C2)CC1	-2.0%	-1.1%	.	.	6.5%
COc1cc(C)c2c(c1C=O)Oc1c(c(C)c(O)c3c1C(O)OC3=O)OC2=O (stereo unspecified)	20µM*	-9.7%	.	10.5%	-14.3%
Cc1cccc(NNC(N)=S)c1C	.	.	.	.	12.6µM*
O=C(CN1C(=O)C2(SCC(=O)N2c2ccc(F)c(F)c2)c2ccccc21)Nc1ccccc1F (stereo unspecified)	.	.	.	12.9%[46 µM]	.
Cn1c(=O)c2c(nc(CN3CCN(c4ccccc4)CC3)n2CCN2CCOCC2)n(C)c1=O	1.8%	1.3%	37.3	-5.3%	?
Oc1c(C(c2ccccc2)N2CCN(c3cccc(Cl)c3)CC2)sc2nc(-c3ccco3)nn12 (stereo unspecified)	.	.	.	-15.2%[46 µM]	.
O=C(CS(=O)(=O)Cc1ccccc1)NCc1ccc2c(c1)OCO2	-9.0%	-6.0%	36.7	13.6%	?
Cc1oc(-c2ccccc2)nc1CS(=O)CC(=O)N1CCc2ccccc2C1 (stereo unspecified)	?	7.1%	22.3	-1.7%	25.1µM*
N#CC1=C2SCC(O)(c3ccccc3)N2C(=O)CC1c1ccccc1F (stereo unspecified)	-15.4%	-5.6%	0.4	?	?
O=S(=O)(Nc1ncccn1)c1ccc(NC(=S)Nc2ccccc2Cl)cc1	.	.	.	.	-5.6%
O=C(CCNC(=O)c1ccccc1Cl)Nc1cccc(C(F)(F)F)c1	-1.4%	-0.8%	-2.9	-11.6%	1.6%
COCCOC(=O)c1c(C)oc2ccc(NS(=O)(=O)c3ccccc3)cc12	-15.4%	-0.2%	23.8	1.9%	20µM*
NS(=O)(=O)c1ccc(NC(=O)/C=C/c2ccco2)cc1	.	.	.	.	23.8µM*
CC1=NN(c2ccccc2)C(=O)/C1=C\c1ccc(Oc2ccc([N+](=O)[O-])cc2[N+](=O)[O-])cc1	8.91µM*	-5.4%	?	?	8.91µM*
CCC1Oc2ccc(C)cc2N(CC(=O)NCCc2ccccc2)C1=O (stereo unspecified)	.	.	.	-10.4%[46 µM]	.
O=C(Nc1ccc(N2CCCC2)cc1)c1cccc(-c2cc3ccccc3oc2=O)c1	8.91µM*	0.3%	7.0	-6.1%	2.24µM*
S=C(NCc1cccnc1)Nc1ccc(Cl)c(Cl)c1	14.1µM*	-21.5%	-26.7	?	?
COc1ccc(-c2ccc(SCC(=O)c3ccccc3)nn2)cc1OC	.	.	.	-14.4%[46 µM]	25.1µM*
COc1cccc(-c2csc(N3CCN(C(=O)Nc4ccc(F)cc4)CC3)n2)c1	-5.8%	-3.9%	19.9	?	?
C=CCOC(=O)C1=C(C)NC(=S)NC1/C=C/c1ccccc1 (stereo unspecified)	-18.0%	?	7.5	?	0.0447µM*
SMILES	HPGD block	ALOX12 inhib	PNC assembly inh	Lamin A splicing	ALDH1A1 block
O=C1C2C3C=CC(C3)C2C(=O)N1c1cccc(N2C(=O)C3C4C=CC(C4)C3C2=O)n1 (stereo unspecified)	-1.9%	2.4%	-98.8*	-3.7%	-5.7%
COc1ccc(CCNC(=O)CN2CCN(c3cccc(Cl)c3)CC2)cc1OC	-6.8%	-5.7%	-91.2*	-20.3%	-8.9%
COc1ccc(C2C(C#N)=C(C)NC3=C2C(=O)c2ccccc23)cc1 (stereo unspecified)	-19.7%	-9.7%	26.6	9.2%	?
CC(C)C(OC(=O)c1nsc(Cl)c1Cl)C(=O)NCc1ccc2c(c1)OCO2 (stereo unspecified)	2.24µM*	-0.6%	-22.9	3.0%[0.0737 µM]	-5.3%
O=c1[nH]c(SCc2ccc(Cl)cc2)nc2c1CCC2	4.47µM*	-3.2%	-8.6	?	-5.5%
CCOC(=O)C(CC)N1CCN(Cc2ccc(F)cc2)C(=O)C1=O (stereo unspecified)	.	.	.	-2.9%[46 µM]	.
Cc1ccccc1OCc1nc2ccc(S(=O)(=O)N3CCOCC3)cc2[nH]1	14.1µM*	1.7%	-10.2	8.6%	10µM*
N[C@@H](Cc1ccccc1)c1nnc(SCc2ccccc2Cl)o1	28.2µM*	-1.2%	21.7	-2.4%	?
COc1ccc(NC(=O)Cn2nnc(-c3ccccc3NC(=O)C3CC3)n2)cc1	.	-10.4%	-103.7*	-9.5%	-0.4%
CC(=O)Nc1cccc(NC(=O)CSc2nnnn2C)c1	1.3%	-0.7%	21.4	-5.6%	5.5%
Cc1ccc(C(=O)Oc2ccc(C(=O)COC(=O)C3CC(=O)N(Cc4ccco4)C3)cc2)cc1 (stereo unspecified)	?	-4.3%	-18.9	2.1%	25.1µM*
Cc1ccc2c(c1)NCC(C(=O)NC1CCCCC1)O2 (stereo unspecified)	12.6µM*	-5.5%	?	7.5%	-7.7%
Cc1ccc(N(C(=O)CCl)C(C(=O)NC2CCCCC2)c2cccnc2)cc1C (stereo unspecified)	-9.5%	0.5%	?	?	8.9%
CC1CCCC(C)N1C(=O)CSc1nc2ccccc2s1 (stereo unspecified)	2.24µM*	-6.7%	35.1	-6.8%	22.4µM*
CCOC(=O)COc1c(Cl)cc(C2NC(=S)NC(c3ccccc3)=C2C(C)=O)cc1OC (stereo unspecified)	-4.3%	-14.4%	100.6	-18.6%	?
CN(C)c1ccc(C(CN)c2c[nH]c3ccccc23)cc1 (stereo unspecified)	.	.	.	-9.6%[46 µM]	15.8µM*
COc1ccccc1/C=C/C=N/n1c(C2CCCCC2)n[nH]c1=S	7.08µM*	-21.0%	5.4	?	?
O=C(N/N=C/c1ccc(N2CCCCC2)o1)c1ccccc1	15.8µM*	-7.7%	49.7	?	25.1µM*
O=C(CSc1nc2c([nH]c3ccccc32)c(=O)n1-c1ccc(F)cc1)N1CCCc2ccccc21	.	.	.	7.8%[46 µM]	.
CCCN1Cc2cccc(C(=O)NCCCOC(C)C)c2C1=O	-9.5%	-0.8%	9.4	4.6%	22.4µM*
CCOC(=O)C1CCN(c2c(NCc3ccc(C(=O)NC(C)CC)cc3)c(=O)c2=O)CC1 (stereo unspecified)	5.01µM*	-2.7%	5.0	0.9%	?
COc1ccccc1NC(=O)CCC(=O)c1ccc(-c2ccccc2)cc1	17.8µM*	-3.1%	-8.7	-3.1%	-7.2%
Cc1ccc(Nc2c([N+](=O)[O-])c(=O)n(C)c3ccccc23)cc1	.	.	.	4.2%[46 µM]	-4.8%
CC(=O)C1=C(C)NC(=O)NC1c1ccccc1 (stereo unspecified)	-6.0%	-1.6%	-8.6	3.1%	8.5%
CC1CCCN(C(=O)C2CCN(CCCc3ccccc3)CC2)C1 (stereo unspecified)	-11.3%	-3.4%	-28.4	?	-8.8%
CC1(C)Cc2c(sc3c2c(=N)n(Cc2ccco2)c(=O)n3CC(=O)Nc2ccc(Cl)cc2)CO1	-20.5%	-4.1%	8.4	-10.8%	20µM*
CCOC(=O)CSC1=C(C#N)C(c2ccc(Cl)cc2)C(C(=O)OC)C(=O)N1 (stereo unspecified)	-26.4%	-14.6%	?	-9.2%	25.1µM*
CC1CC2(C)Oc3ccccc3CC2C(C)C1CNCCCN(C)C (stereo unspecified)	.	.	.	?	-0.8%
